Pf Dd2 inh: qHTS Primary assay for Inhibitors of Plasmodium falciparum Dd2 growth in vitro | P. falciparum Dd2 growth, SYBR Green, 72 h | Potency, µM (top dose mostly 28.9 µM), hits mostly inhibitors | 120,000 compounds, 4.3% hits; active = well fitted inhibition curve with a large enough effect; also: nearly all actives have a fitted effect of over 65% in size
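Readout: SYBR Green fluorescence, 485 nm excitation, 535 nm emission, after ~16 h lysis at 37C. Before that, Dd2-infected red cells (2.5% hematocrit) grew 72 h with compound, 29 uM top final concentration.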
Large screens that a line does not name were inactive; ! = a repeat was not active. Many of the other results were omitted from the sample, so hits are more common in it than they were.

COCCNC(=O)[C@@H]1C[C@H](Oc2cccnc2)CN1C(=O)c1ocnc1C	none
FC(F)(F)c1ccc(-c2noc([C@@H]3Cc4nc[nH]c4CN3Cc3cc4ccccc4o3)n2)cc1	Pf Dd2 inh 8.9µM
COc1ccc(-c2cc([C@H]3CN4CC[C@H]3C[C@@H]4COC(=O)NC(C)C)n(C)n2)cc1OC	none
CS(=O)(=O)NC[C@H]1OC[C@@H](NCc2ccccn2)[C@@H]1O	none
CC(C)c1nnc(NC(=O)CC[C@H]2NC(=O)c3ccccc3NC2=O)s1	none
CCCc1ccc(S(=O)(=O)N2CCC(n3cnnc3C)CC2)cc1	none
COc1ccc(-c2c(C)c3cc(OC(=O)N4CCOCC4)ccc3oc2=O)cc1OC	none
COc1ccccc1-c1ccnc(N[C@H]2CO[C@H]3[C@@H]2OC[C@@H]3NC(=O)COc2ccccc2)n1	none
CCCc1ccc2oc(C(=O)N(C)CCC3CCCCO3)c(C)c2c1 (centres undefined)	Pf Dd2 inh 10µM
O=C1NCCOCCN(S(=O)(=O)c2cccc3nsnc23)[C@@H]2CCCC[C@H]12	none
Cc1noc([C@@H]2CC(F)(F)CN2C(=O)c2ccoc2C)n1	none
CCOc1ccccc1NC(=O)c1nn(-c2ccc(OC)cc2)c(=O)c2c1c1ccccc1n2C	none
Cc1ccc(C(C)CCN2CCC(N3CCC(C(=O)NC4CC4)CC3)CC2)o1 (centres undefined)	none
COc1ccc(OC)c(NC(=O)CSc2c3c(nc4cc(Cl)ccc24)CCCC3)c1	Pf Dd2 inh 8.91µM
O=C(NC1CC1)C1(c2ccc(Cl)cc2)CCOCC1	none
CCOc1cccc(CN(C)C(=O)CN2CC3(CCN(C)CC3)CC2=O)c1	none
O=C(Nc1cc(Cl)ccc1O)c1cc2nc(-c3ccc4c(c3)OCO4)cc(C(F)(F)F)n2n1	Pf Dd2 inh 1.6µM
Cc1nc(-c2ccc(C(F)(F)F)cc2)cc([C@H]2CN3CC[C@H]2C[C@@H]3CNC(=O)C2CC2)n1	none
CCNC(=O)N1CC(c2nnc(-c3ccncc3)o2)C2(CCOCC2)C1 (centres undefined)	none
COc1cccc(CNC(=O)[C@@H]2C[C@@H](O)CN2C2CCN(C(=O)CC3CCCC3)CC2)c1	none
COC[C@H]1CCCN1Cc1nc(C2(O)CCN(CCC(C)C)CC2)cs1	none
CCc1ccc(CNC(=O)c2nn(-c3ccc(OC)c(Cl)c3)c(=O)c3c2c2ccccc2n3C)cc1	none
COc1ccc2c(c1)C1(CCN(S(=O)(=O)c3cccc(Cl)c3)C1)C(=O)N2C (centres undefined)	Pf Dd2 inh 11µM
COCCN1CCC(N2CCN(S(=O)(=O)c3ccc(F)cc3F)CC2)C1=O (centres undefined)	none
COc1ccc(NC(=O)CSc2cc(-c3ccccc3)nc(C)n2)cc1	none
Cc1cccc(NC(=O)Cn2c(N3CCc4ccccc4C3)nc(C)cc2=O)c1	none
CC(C)(C)NC(=O)N1CCC2(CC1)C(=O)N(CC(=O)NCC1CCCO1)CN2c1ccccc1 (centres undefined)	none
O=C(O)c1ccc2c(c1)N(C(=O)c1ccc(F)cc1)CC2	none
CCC(=O)N1CC(=O)N(CC)C2(CCOCC2)C1	none
Cc1ccc(C2Cn3nnc(-c4noc(-c5ccncc5)n4)c3CO2)cc1 (centres undefined)	none
COc1ccc(N2CCN(C3CCCN(Cc4cc(=O)[nH]c(=O)[nH]4)C3)CC2)cc1 (centres undefined)	none
Cc1noc([C@@H]2CC(F)(F)CN2C(=O)CCc2c(C)noc2C)n1	none
COc1cc(OC)c(N(C)C(=O)CSc2c3c(nc4ccc(Cl)cc24)CCCC3)cc1Cl	Pf Dd2 inh 11.2µM
COc1cccc([S+](=O)([O-])N2CCC(C(=O)O)(c3ccccc3)CC2)c1	none
COc1ccc(NC(=O)N2CCCC2c2nncn2C2CCCC2)c(OC)c1 (centres undefined)	none
COc1ccc(NC(=O)N2C[C@@H](F)C[C@H]2C(=O)N2CCc3ccccc3C2)c(C)c1	none
CCCCn1c(NCc2ccc(OC)cc2O)nc2ccccc21	Pf Dd2 inh 7.94µM
O=C(NC1C[C@H]2CC[C@@H](C1)N2C(=O)c1ccoc1)c1ccncc1 (some centres undefined)	none
COc1cc(C2N=C(N)Nc3nc4ccccc4n32)ccc1OCCC(C)C (centres undefined)	none
CC(C)c1ccc(NC(=O)CSC2=Nc3ccccc3C3=NC(CCC(=O)NCc4ccc(F)cc4)C(=O)N23)cc1 (centres undefined)	none
COc1ccc2cc(CN3CCC(N(C)C)C3)c(-c3cccc(C)c3)nc2c1 (centres undefined)	Pf Dd2 inh 11.2µM
C[C@H]1[C@@H]2[C@@H](O)[C@H]([C@H](C)C(=O)N3CCCCC3)CC[C@@]2(C)CC[C@@H]1NC(=O)c1cncnc1	none
O=C(Nc1ccccc1Oc1cccnc1)C1CCCN1C(=O)CC1CCCC1 (centres undefined)	none
COCCOc1ccc2c(n1)CCN(C(=O)c1cccc(C)c1)C2	none
COc1cccc(-c2ccccc2NC(=O)C2CCN(CC=C(C)C)CC2)c1	Pf Dd2 inh 5.6µM
CCn1c2c(c(=O)n3ncc(C(=O)Nc4ccc(F)cc4Cl)c13)CN(Cc1ccc(OC)cc1)CC2	Pf Dd2 inh 11µM
COc1ccc(NC(=O)C2CC(=O)N(c3n[nH]c4cccc(F)c34)C2)cc1Cl (centres undefined)	none
COc1ccc(-c2cc([C@H]3CN4CC[C@H]3C[C@@H]4CNC(=O)N3CCOCC3)nc(C)n2)cc1OC	none
OC[C@@H]1O[C@H](CNC2CCOCC2)[C@H](N2CCCCC2)[C@@H]1O	none
Cn1c(SCC(=O)Nc2nc3ccccc3s2)ncc(C(=O)Nc2ccc(Cl)cc2)c1=O	none
O=S(=O)(Cc1ccccc1)NCc1cccnc1Oc1ccccc1	none
COc1ccc(C(=O)N2CCC(N3CC4CC(C3)[C@H]3CCCC(=O)N3C4)CC2)cc1F (some centres undefined)	none
CN(C)Cc1nnc(C2CCN(C(=O)CCNS(C)(=O)=O)CC2)n1C	none
CS(=O)(=O)N1CCOc2ccc(CCC(=O)N3CCCCC3)cc2C1	none
COc1ccc(NC(=O)N2CCC(Oc3ncccc3C(=O)N(C)C)C2)c(OC)c1 (centres undefined)	none
CCc1nc(-c2c3n(c(=O)n(Cc4ccc(OC)c(F)c4)c2=O)CCCCC3)no1	none
CCn1ccc2sc(C)c(C(=O)O)c2c1=O	none
CCOc1ccc(NC(=O)c2ccc(F)c(S(=O)(=O)N(CC)Cc3ccccc3)c2)cc1	none
COc1cccc(C(=O)Nc2ccccc2-c2nnc(-c3cccc(OC)c3)o2)c1	none
CN(C)S(=O)(=O)N1CCC(N2C(=O)C3(CCCCC3)C2c2ccccc2)CC1 (centres undefined)	none
COc1ccc(C(=O)N2CCC(n3cc(-c4nc(C)no4)nn3)C2)cc1OC (centres undefined)	none
COc1cc(=O)n2c(c1C(=O)Nc1ccc(F)cc1Cl)CCCC2	none
COc1cccc(CN2Cc3nc(Oc4ccccc4)ccc3OCC2=O)c1	none
Cn1cc(-c2cnc(Nc3ccncc3)c3c2CCO3)cn1	none
Cc1cccc(C(C(=O)N2CCC(CCn3ccnc3C)CC2)N(C)C)c1 (centres undefined)	Pf Dd2 inh 7.9µM
COC1CCC12CCN(C(=O)NC1CCCCC1)CC2 (centres undefined)	none
CC1CCN(CC(=O)N2CCC(c3nc4ccccc4o3)CC2)C1=O (centres undefined)	none
COc1ccc(C(=O)N2CCCCCCNC(=O)CC2)c(OC)n1	none
c1ccc(CN2Cc3[nH]cnc3C[C@H]2c2nc(-c3ccccc3)no2)cc1	Pf Dd2 inh 13µM
CCn1c2c(c(=O)n3ncc(C(=O)Nc4ccc(C(=O)OC)cc4)c13)CN(Cc1ccc(OC)cc1)CC2	Pf Dd2 inh 10µM
Cc1ccc(-c2cn3c(n2)CO[C@@H](CNCc2ccc(Cl)cc2)C3)cc1	none
COc1ccccc1N1CCN([C@@H]2[C@H](O)[C@H](CO)O[C@@H]2CNC(=O)NC(C)C)CC1	none
O=C(COc1ccccc1)N1CCOC[C@H](Oc2ccccc2)C1	none

Assay outcomes from PubChem BioAssay.
